Laboratory results as given in PubChem BioAssay AID624351 (Southern Research Specialized Biocontainment Screening …, 2012).
Hit rate of the full screen: of about 2,400 compounds, about 1,400 (58%) were called active.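 The calls were made as follows: active = inhibition of 30% or more at any tested dose; inconclusive = primary hits over the limit that were never retested; inactive = the rest.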 So high a share suggests a set chosen from earlier hits. The list shows a part of the results.

Test: ADP Hunter readout inhibition without MgcRacGAP – biochemical, coupled enzyme counter-screen, artefact control for MgcRacGAP inhibitor project, dose response (AID 624351);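 also: signal is the ADP detection kit reading of free GDP without any GAP enzyme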;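 as to inhibition: 0% = median positive control wells and 100% = median negative control wells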
Settings: fluorescence, no MgcRacGAP; series mostly up to 80 µM; inhibition: at the top concentration

Compound	IC50	inhibition
N=C1/C(=C\c2ccc(Br)o2)C(=O)N=C2SC(CC(=O)N3CCCCC3)=NN12		3.12% (inactive)
COc1cc(/C=N/NC(=O)CN(Cc2ccccc2)S(=O)(=O)c2ccc3c(c2)OCCO3)ccc1O	73 µM (active)	
COC(=O)c1ccc2c(c1)C(C)(C)C(/C=C/c1ccc(O)cc1)=[N+]2C		17.5% (inactive)
O=C(Nc1ccccn1)c1ccc2ccccc2c1O	78.1 µM (active)	
COc1cccc(CNc2ccc(N3CCC(C)CC3)cc2)c1OC	6.68 µM (active)	
O=C1C=CC(=O)c2c(O)c(N3CCN(CCO)CC3)c(Cl)c(O)c21		5.58% (inactive)
O=C(CCn1cnc2ccccc21)N/N=C/c1ccc(O)cc1	57.4 µM (active)	
Nc1sc(-c2ccccc2)c(Cc2ccccc2)c1C(=O)O	70.5 µM (active)	
CCOc1cc(/C=C(\C#N)C(=O)NCC2CCCO2)ccc1O (configuration not stated)	49.7 µM (active)	
COc1cc(CN2CCC(C(=O)NC3CCCC3)CC2)cc(Br)c1O		7.21% (inactive)
CC1CCCCN1CC(=O)Nc1ccc(N2CCCCCC2)cc1 (configuration not stated)		11.7% (inactive)
CCOc1ccc(C2NC(=O)C(C#N)=C(S)N2c2cccc(C)c2)cc1OC (configuration not stated)		3.96% (inactive)
c1ccc(-c2ccccc2OCCN2CCOCC2)cc1		21.1% (inactive)
Cc1cc(NC(=O)c2sc3ccccc3c2O)no1	74.8 µM (active)	
Oc1ccc(N2CCN(C(c3cccs3)c3nnnn3CCc3ccccc3)CC2)cc1 (configuration not stated)	45.2 µM (active)	
CCOc1cc(/C=N\n2nnnc2N)ccc1O	45.1 µM (active)	
O=C1/C(=C\c2ccc([N+](=O)[O-])cc2)CS(=O)(=O)C/C1=C/c1ccc([N+](=O)[O-])cc1		6.84% (inactive)
CCN(Cc1ccncc1)Cc1ccc(OC)c(OC)c1		3.65% (inactive)
C=CCc1cccc(Cl)c1OCCCNC1CCCC1		8.95% (inactive)
Cc1ccc(OCCCCNC(C)(C)C)c([N+](=O)[O-])c1	inactive	
Oc1ccc(Nc2ncnc3ccccc23)cc1	15.8 µM (active)	
O=[N+]([O-])c1cc([N+](=O)[O-])c2nonc2c1Nc1ccc(O)cc1	44.7 µM (active)	

Compound	IC50	inhibition
Oc1ccc(/C=N/Nc2nn3cnnc3c3ccccc23)cc1	23.3 µM (active)	
CCc1cc(/C(Cc2csc(C)n2)=N/O)c(O)cc1O	33.2 µM (active)	
NS(=O)(=O)c1ccc(Nc2nc(-c3ccc(O)cc3O)cs2)cc1	48.8 µM (active)	
Nc1ccc2c(c1)[nH]c(=O)c1cc(N)ccc12	16.6 µM (active)	
O=C(Cc1coc2cc(O)ccc12)NNC(=O)c1ccc(Br)s1	35.2 µM (active)	
CCOc1cc(CN2CCN(C(=O)CC(C)C)CC2)ccc1OC		19% (inactive)
Cc1sc2nc(CN3CCOCC3)nc(N3CCOCC3)c2c1C		18.4% (inactive)
CSc1sccc1/C=C(/C#N)C(=O)c1ccco1		3.74% (inactive)
COc1cc(/C=C(\C#N)C(=O)c2c[nH]c3ccccc23)cc(OC)c1O	51.3 µM (active)	
CN(C)CCNC(C(=O)Nc1cccc(C(F)(F)F)c1)c1ccccc1 (configuration not stated)		27.1% (inactive)
CCN(C=NC1=NN(c2cccc(C(F)(F)F)c2)CC1)CC	33 µM (active)	
O=C1CCN(c2ccccc2)N1		-2.46% (inactive)
CCOc1cccc(CNc2ccc(O)cc2)c1OCc1ccc(Cl)cc1Cl		-24.7% (inactive)
COCCCNC(=S)N1CCN(Cc2ccc3c(c2)OCO3)CC1		12.6% (inactive)
O=S(=O)(O)c1ccc(O)c2cc(Nc3ccccc3)ccc12		17.6% (inactive)
CC(CN1CCN(Cc2ccccc2)CC1)c1ccccc1 (configuration not stated)		-2.98% (inactive)
Cc1sc2ncnc(Nc3ccc(O)cc3)c2c1C	38.2 µM (active)	
C/C(CCc1ccccc1)=N\NC(=O)C1C2CCCCC21 (configuration not stated)		0.53% (inactive)
O=C(O)C1CSC(c2ccco2)N1 (configuration not stated)		-6.99% (inactive)
Cn1c(N/N=C/c2c[nH]c3ccccc23)nc2ccccc21	40.6 µM (active)	
CC1=CC(C)(C)N(C(=O)CNC2CCCC2)c2cc(C)ccc21		20.2% (inactive)
CCn1c(=O)c(C(=O)CN(C)Cc2cccc(OC)c2OC)c(N)n(Cc2ccccc2)c1=O		26.9% (inactive)

Compound	IC50	inhibition
Nc1cc2c(cc1N)-c1ccccc1C2	55.6 µM (active)	
CCN(CC)c1ccc(NC(=O)CN2C(=O)NC3(CCc4ccccc43)C2=O)cc1 (configuration not stated)	83.2 µM (active)	
Nc1nc(=S)ss1		-3.59% (inactive)
Cc1ccc(O)c(C=Nc2ccc3[nH]ncc3c2)c1	34.5 µM (active)	
CCN1CCN(c2ccc(N=Cc3ccccc3O)cc2)CC1	24.5 µM (active)	
Cc1ccccc1C(OCC(O)CN1CCN(CCO)CC1)c1ccccc1 (configuration not stated)		26.4% (inactive)
Cc1ccc(/C=C2/C(=O)c3ccc(C(=O)O)cc3C2=O)o1		-2.01% (inactive)
COc1nc(Nc2ccc(O)cc2)nc(OC(C(F)(F)F)C(F)(F)F)n1	39 µM (active)	
COc1cccc2c3cccc(OC)c3c3[nH]cnc3c12		9.71% (inactive)
COc1cc(/C=C/C(=O)OCC(=O)N2CCC(Cc3ccccc3)CC2)ccc1O	49.4 µM (active)	
C=CCOC(=O)c1cc(-c2ccc(/C=C3\C(=O)NC(=O)C(C#N)=C3C)o2)ccc1Cl		5.47% (inactive)
COc1cc(CN2CCN(C(=O)CC(C)C)CC2)cc(OC)c1O		22.5% (inactive)
CN(c1ccccc1)S(=O)(=O)c1cccc(C(=O)NCCc2ccc(O)c(O)c2)c1	71 µM (active)	
CCOc1cc(/C=N/NC(=O)Nc2ccccc2)ccc1O	33 µM (active)	
CCOc1ccc(CN2CCN(Cc3c[nH]c4ccccc34)CC2)cc1		26.6% (inactive)
O=C1C(Cl)=C(NC(=O)c2ccccc2)C(=O)C(Cl)=C1NC(=O)c1ccccc1		-0.63% (inactive)
Cc1ccc(N2C(S)=C(C#N)C(=O)NC2c2cccs2)cc1 (configuration not stated)		5.26% (inactive)
Oc1ccc(/C=N/NC(=S)NCC2CCCO2)cc1 (configuration not stated)	28.5 µM (active)	
Cc1ccc(C)c(OCC(O)CN2CCC(C)CC2)c1C (configuration not stated)		12.6% (inactive)
Cc1ccc(NC(=O)C2=C(c3ccccc3)S(=O)(=O)CCS2(=O)=O)cc1		3.49% (inactive)
COc1cc(/C=N/NC(=O)C2(O)c3ccccc3-c3ccccc32)ccc1O	45.5 µM (active)	
CCOC(=O)c1oc2cc(O)cc(C)c2c1C	54.1 µM (active)	

Compound	IC50	inhibition
COc1cc(/C=C/C(=O)OCC(=O)Nc2c(C)n(C)n(-c3ccccc3)c2=O)ccc1O	53.6 µM (active)	
CCOC(=O)/C(C#N)=C1\C(=O)N(Cc2ccccc2)c2ccccc21		4.02% (inactive)
N/N=C(\Cc1cscn1)c1ccc(O)cc1O	67.8 µM (active)	
O=C(N/N=C/c1ccc(O)c(O)c1)c1cccc(S(=O)(=O)N2CCCCC2)c1	72.8 µM (active)	
COc1cc(/C=N\Nc2cc(=O)n(C)c(=O)n2C)ccc1O	36 µM (active)	
CCn1nc(C)c(Br)c1C(=O)Sc1ccccc1Cl		0.17% (inactive)
O=C1NC(=S)S/C1=C1\Sc2ccccc2N1CCCS(=O)(=O)O		23.1% (inactive)
CN(C)c1ccc(N=Cc2nc(-c3ccccc3)oc2OC(=O)c2cccc(Br)c2)cc1		8.13% (inactive)
O=C1c2ccccc2C(=O)C1c1ccc(O)cc1	81.3 µM (active)	
CCOc1cc(/C=N/NC(=O)C2CCCC2)ccc1O	51.3 µM (active)	
C/C(=N\Nc1nc2ccccc2[nH]1)c1ccc(C)o1	82.2 µM (active)	
S=c1[nH]nc(-c2cccs2)n1/N=C/c1cccs1	59.7 µM (active)	
COc1ccc(N2C(S)=C(C#N)C(=O)NC2c2ccco2)cc1 (configuration not stated)		6.86% (inactive)
COc1ccc(/C=N/N=C2/NC(=O)C(CC(=O)O)S2)cc1OCc1ccc(Cl)cc1Cl (configuration not stated)		6.87% (inactive)
N#C/C(=C\c1ccc(N2CCOCC2)o1)c1nc2ccccc2[nH]1	13.5 µM (active)	
COc1ccc(/C=N/NC(=O)c2cc[n+]([O-])cc2)cc1O	35.3 µM (active)	
COC(=O)C(C(=O)OC)C(C)C(C(=O)OC)C(=O)OC		4.32% (inactive)
Oc1ccc(/C=N/NC(=S)NCc2ccco2)cc1	44.4 µM (active)	
O=C(CN1CCCCC1)Nc1ccc(N2CCCCCC2)cc1		0.64% (inactive)
Cc1ccc(C2=NN=C(NC(=O)CSc3nncn3C)SC2)cc1		8.11% (inactive)
Cc1c(O)ccc(/C(Cc2ccc3ccccc3n2)=N\O)c1O	76.5 µM (active)	
CCN(CC)c1ccc(/C=N/O)cc1	21.6 µM (active)	

Compound	IC50	inhibition
CCN(CC)CCCNCC(=O)Nc1cc(C)on1		20.8% (inactive)
CCc1cc(/C(Cc2ccccn2)=N\O)c(O)cc1O	32.1 µM (active)	
CCOC(=O)C1CCCN(C2=NC(=O)/C(=C/c3ccc(O)c(OC)c3)S2)C1 (configuration not stated)	22.8 µM (active)	
COc1ccc2c(c1)c(C(=O)N/N=C/c1ccc(O)c(O)c1)c(C)n2C	22 µM (active)	
CC1CCN(S(=O)(=O)c2ccc3c(c2)C(Cl)(Cl)C(=O)N3)CC1		5.46% (inactive)
COc1cc(NC(C)CCCNC(C)C)c2ncccc2c1OC (configuration not stated)		4.79% (inactive)
COC(=O)c1[nH]c2ccc(Cl)cc2c1NC(=O)Oc1ccccc1	18.5 µM (active)	
CCOC(=O)c1sc(/N=C/c2c(O)ccc3ccccc23)cc1C	36 µM (active)	
CN(CCOc1ccc(Cl)c(Cl)c1)Cc1ccccc1		7.09% (inactive)
CCOc1cc(N2CCOCC2)c(OCC)cc1NC(=O)c1ccc(C)s1	65.1 µM (active)	
CCOc1ccc(CNC2CCCc3ccccc32)cc1 (configuration not stated)		16.4% (inactive)
COc1ccc(NCc2cc(=O)[nH]c3ccccc23)cc1	51.4 µM (active)	
O=S(=O)(c1ccccc1)N1N=C(c2ccc(O)cc2)CC1c1ccco1 (configuration not stated)		21.9% (inactive)
OCCCCNc1cccc2ccccc12	34.5 µM (active)	
COc1cccc(-c2cc(C(=O)N3CCN(c4ccc(F)cc4)CC3)no2)c1		2.83% (inactive)
COc1cc(/C=N/NC(=O)c2ccc(-n3cccc3)cc2)ccc1O	22.3 µM (active)	
COc1cc(/C=N/NC(=O)C2=NNC(=O)C2C)ccc1O (configuration not stated)	74.7 µM (active)	
COc1cc(OC)c(OC)cc1CN1CCN(C(=O)c2cccc3ccccc23)CC1		17.1% (inactive)
COc1cccc(OC)c1C(=O)N1CCN(Cc2ccc3c(c2)OCO3)CC1		18% (inactive)
